Here are results for 8 compounds from PubChem BioAssay (NCI).

Test systems include SR leukemia; RPMI-8226 leukemia; OVCAR-8 ovarian; OVCAR-5 ovarian; OVCAR-4 ovarian; SK-OV-3 ovarian; IGROV1 ovarian; OVCAR-3 ovarian; HS 578T breast; NCI/ADR-RES ovarian; T-47D breast; BT-549 breast; MDA-MB-435 melanoma; SW-620 colon; MCF7 breast; HCT-116 colon; HCC-2998 colon; KM12 colon.
Experiment in all cases: NCI-60 one-dose screen, 48 h (100 = growth as untreated, 0 = no growth, -100 = all killed)
Holding throughout (settings): 10 µM unless noted

Compounds without any hit were thinned out: in the full panel of roughly 83,000, 20% have a hit.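 The test compound was applied at a single concentration to cells in 96-well plates for 48 hours, and percent growth was recorded.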 A number with no mark means an inactive call. Active and inactive are the calls of the source. How the source made its calls: active means growth percent below 10; inactive means the rest.

Turning to `CCN(CC)CCOc1ccc(C(=C(c2ccccc2)C2CCCC2)c2ccc(OCCN(CC)CC)cc2)cc1`, the growth in the assay with SR leukemia was -5.92% (active); in the assay on RPMI-8226 leukemia, -30.8% (active); with OVCAR-8 ovarian it was 40.5%; in the assay with OVCAR-5 ovarian it was 38.5%; in the assay with OVCAR-4 ovarian it was 34.7%; with SK-OV-3 ovarian, 21.2%. Further, the growth with IGROV1 ovarian is -40.4% (active); in the assay on OVCAR-3 ovarian it was 16.9%; with HS 578T breast it was 12.8%; in the assay with NCI/ADR-RES ovarian, 97.1%; with T-47D breast, 18.8%; in the assay on BT-549 breast, -18.6% (active). For the same compound, the growth was -10% (active) with MDA-MB-435 melanoma; 33.5% with SW-620 colon; -57.3% (active) in the assay on MCF7 breast; 13.3% with HCT-116 colon; -62.3% (active) in the assay on HCC-2998 colon; -7.22% (active) in the assay with KM12 colon.

As to `Cn1c(SCC(=O)c2ccco2)nc2ccccc2c1=O`, the growth is 91.5% in the assay on SR leukemia; 93.4% with RPMI-8226 leukemia; 101% in the assay on OVCAR-8 ovarian; 111% with OVCAR-5 ovarian; 95.5% with OVCAR-4 ovarian; 107% in the assay with SK-OV-3 ovarian. The growth was 86.1% in the assay with IGROV1 ovarian; 107% with OVCAR-3 ovarian; 104% in the assay with HS 578T breast; 105% in the assay on NCI/ADR-RES ovarian; 55.3% in the assay on T-47D breast; 96.5% in the assay on BT-549 breast. Also, the growth in the assay on MDA-MB-435 melanoma is 105%; with SW-620 colon, 111%; with MCF7 breast it was 18.3%; with HCT-116 colon, 102%; with HCC-2998 colon, 112%; in the assay with KM12 colon, 86.3%.

On to `COC(=O)c1ccc(NC2=C(Cl)C(=O)C(C)=C(C)C2=O)cc1`, for which the growth in the assay on SR leukemia is 13.6%; in the assay on RPMI-8226 leukemia, 36.5%; with OVCAR-8 ovarian, 77.9%; with OVCAR-5 ovarian, 90.9%; in the assay on OVCAR-4 ovarian, 32.4%; in the assay with SK-OV-3 ovarian, 86.2%. In addition, the growth with IGROV1 ovarian is 70.4%; in the assay on OVCAR-3 ovarian it was 30.1%; with HS 578T breast, 77.1%; in the assay on NCI/ADR-RES ovarian, 65.2%; in the assay on T-47D breast, -25.9% (active); with BT-549 breast, 77.5%. In addition, the growth was 7.22% (active) in the assay with MDA-MB-435 melanoma; 35.5% with SW-620 colon; 35.9% in the assay on MCF7 breast; 32.4% in the assay on HCT-116 colon; 71.1% in the assay with HCC-2998 colon; 6.69% (active) in the assay on KM12 colon.

As to `O=C(Nc1cccc(C(F)(F)F)c1)N1CCN(c2cc(-c3cn(-c4ccccc4)nc3-c3cccc(O)c3)ccn2)CC1`, the growth with SR leukemia was 27.6%; in the assay with RPMI-8226 leukemia it was 27.8%; with OVCAR-8 ovarian, 31.4%; with OVCAR-5 ovarian it was 82.3%; with OVCAR-4 ovarian, 24.9%; in the assay on SK-OV-3 ovarian it was 84.7%. Moreover, the growth in the assay on IGROV1 ovarian was 43.3%; with OVCAR-3 ovarian, 54.4%; in the assay with HS 578T breast, 53.5%; in the assay on NCI/ADR-RES ovarian, 28.5%; in the assay with T-47D breast, -5.55% (active); in the assay with BT-549 breast it was 55.4%. The growth with MDA-MB-435 melanoma is 47.3%; in the assay on SW-620 colon, 52.3%; in the assay on MCF7 breast, 25.3%; in the assay with HCT-116 colon, 27.4%; in the assay on HCC-2998 colon, 86.3%; with KM12 colon, 32%.

With `COc1cc(C(=O)c2cc(C(C)=O)c3c(C)cccn23)cc(OC)c1OC`, the growth in the assay on SR leukemia was 96.5%; in the assay on RPMI-8226 leukemia, 95.5%; in the assay on OVCAR-8 ovarian, 106%; in the assay on OVCAR-5 ovarian it was 95.8%; in the assay with OVCAR-4 ovarian it was 90.8%; in the assay with SK-OV-3 ovarian, 109%. Moreover, the growth with IGROV1 ovarian was 97.6%; in the assay on OVCAR-3 ovarian, 115%; in the assay with HS 578T breast, 90.7%; in the assay on NCI/ADR-RES ovarian, 97.9%; in the assay with T-47D breast it was 81.8%; in the assay with BT-549 breast it was 104%. The growth in the assay with MDA-MB-435 melanoma is 97.3%; with SW-620 colon it was 104%; in the assay on MCF7 breast, 82.7%; in the assay on HCT-116 colon, 95.1%; in the assay on HCC-2998 colon, 105%; in the assay with KM12 colon, 96.5%.

On to `O=C(/C=C/Nc1ccc(S(=O)(=O)Nc2ncccn2)cc1)c1ccc(N=Cc2c(O)[nH]c3ccccc23)cc1`, for which the growth was 82.1% in the assay on SR leukemia; 86.4% in the assay with RPMI-8226 leukemia; 101% with OVCAR-8 ovarian; 115% in the assay on OVCAR-5 ovarian; 106% in the assay on OVCAR-4 ovarian; 109% in the assay with SK-OV-3 ovarian. Further, the growth is 118% with IGROV1 ovarian; 137% in the assay on OVCAR-3 ovarian; 105% in the assay on HS 578T breast; 110% in the assay with NCI/ADR-RES ovarian; 93.1% in the assay on T-47D breast; 101% with BT-549 breast. The growth was 100% in the assay on MDA-MB-435 melanoma; 112% with SW-620 colon; 87.4% in the assay with MCF7 breast; 111% in the assay with HCT-116 colon; 109% with HCC-2998 colon; 37.3% in the assay on KM12 colon.

`O=C(CCCCCCNC(=O)C(O)(O)C(F)(F)F)Nc1ccc(Br)cc1`: the growth in the assay with SR leukemia is 8.58% (active); with RPMI-8226 leukemia it was 20.7%; in the assay on OVCAR-8 ovarian it was 7.83% (active); in the assay on OVCAR-5 ovarian, 5.89% (active); with OVCAR-4 ovarian, 28.5%; in the assay with SK-OV-3 ovarian, -13.4% (active). Further, the growth with IGROV1 ovarian was 15.7%; in the assay with OVCAR-3 ovarian, -12.8% (active); in the assay on HS 578T breast, 15.7%; with NCI/ADR-RES ovarian it was 16.9%; in the assay on T-47D breast it was 8.06% (active); in the assay with BT-549 breast, 19.5%. The growth with MDA-MB-435 melanoma was 6.63% (active); with SW-620 colon, 3.78% (active); in the assay on MCF7 breast, 13.7%; in the assay on HCT-116 colon, -6.77% (active); in the assay on HCC-2998 colon, 1.89% (active); in the assay on KM12 colon, 14.1%.

Regarding `CN1CCN(c2ccc(Nc3nc(NCCNC(=O)c4ccc(F)cc4)c4sccc4n3)cc2)CC1`, the growth in the assay with SR leukemia was 0.604% (active); in the assay with RPMI-8226 leukemia it was 32.1%; in the assay with OVCAR-8 ovarian, 77.4%; in the assay with OVCAR-5 ovarian, 85.3%; with OVCAR-4 ovarian it was 61.1%; in the assay on SK-OV-3 ovarian, 125%. Besides, the growth with IGROV1 ovarian is 87.7%; with OVCAR-3 ovarian, 86.2%; with HS 578T breast, 75.6%; in the assay with NCI/ADR-RES ovarian, 88.5%; in the assay with T-47D breast, 18.2%; with BT-549 breast, 56.1%. Moreover, the growth in the assay on MDA-MB-435 melanoma was 46.9%; with SW-620 colon it was 75.2%; in the assay with MCF7 breast it was 41%; in the assay on HCT-116 colon it was 22%; with HCC-2998 colon, 70.4%; in the assay with KM12 colon, 65.4%.
